# Assay results as given in publication PMC7862700, “An all-to-all approach to the identification of sequence-specific readers for epigenetic DNA modifications on cytosine”.
# Assays:
# Test in all cases: DAPPL (digital affinity profiling via proximity ligation, sequencing); 10 mM Tris-HCl pH 7.5, 50 mM NaCl, 1 mM DTT, 4% glycerol, room temperature, 30 min; GST-TFs on glutathione beads, 16-mer random dsDNA library, 0.1% formaldehyde crosslink after washing; high values mean tight binding
# FLI1 = biological target: T1, FLI1 (Homo sapiens, UniProt Q01543 1-452); settings: protein: recombinant; tags: N-terminal GST; dsDNA, one strand shown
# T1 sequence: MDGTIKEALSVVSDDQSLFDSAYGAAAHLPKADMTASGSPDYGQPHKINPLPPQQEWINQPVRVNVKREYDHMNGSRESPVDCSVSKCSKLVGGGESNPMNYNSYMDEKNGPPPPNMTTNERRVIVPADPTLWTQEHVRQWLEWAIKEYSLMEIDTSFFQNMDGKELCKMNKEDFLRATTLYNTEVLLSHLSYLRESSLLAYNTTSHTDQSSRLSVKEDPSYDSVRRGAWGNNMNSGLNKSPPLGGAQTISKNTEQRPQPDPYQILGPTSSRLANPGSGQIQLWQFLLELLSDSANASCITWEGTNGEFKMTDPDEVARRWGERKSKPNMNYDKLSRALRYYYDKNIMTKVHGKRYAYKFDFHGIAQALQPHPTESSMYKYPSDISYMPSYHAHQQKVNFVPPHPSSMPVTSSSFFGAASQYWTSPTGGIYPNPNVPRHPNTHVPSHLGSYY
# Procedure, shortened: (§1)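 Each value of binding signal is a hexamer's read frequency for a factor divided by the same hexamer's frequency in the tag-only sample. Barcoded, bead-captured GST fusions of human transcription factors made in yeast were pooled with that sample and incubated with 200 nmole of a random double-stranded 16-mer DNA library in Tris/NaCl/DTT/glycerol buffer at room temperature for 30 min. Washing, 0.1% formaldehyde crosslinking, proximity ligation, PCR and Illumina NextSeq500 sequencing followed.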
# ELK1 = biological target: T2, ELK1 (Homo sapiens, UniProt P19419 1-428); settings: protein: recombinant; tags: N-terminal GST; dsDNA, one strand shown
# T2 sequence: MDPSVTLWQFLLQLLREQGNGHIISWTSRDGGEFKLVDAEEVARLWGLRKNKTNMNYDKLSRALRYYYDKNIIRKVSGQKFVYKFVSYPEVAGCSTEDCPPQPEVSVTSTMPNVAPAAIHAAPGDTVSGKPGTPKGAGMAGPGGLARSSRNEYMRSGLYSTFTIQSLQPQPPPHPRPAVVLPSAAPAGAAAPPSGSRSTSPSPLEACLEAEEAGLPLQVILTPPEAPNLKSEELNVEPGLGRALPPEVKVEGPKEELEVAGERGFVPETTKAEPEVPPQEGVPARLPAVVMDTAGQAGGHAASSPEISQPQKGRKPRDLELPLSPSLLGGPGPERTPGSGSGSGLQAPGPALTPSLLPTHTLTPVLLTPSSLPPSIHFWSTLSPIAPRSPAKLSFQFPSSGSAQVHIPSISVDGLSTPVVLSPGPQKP
# Procedure, shortened: as §1
# GABPA = biological target: T3, GABPA (Homo sapiens, UniProt Q06546 1-454); settings: protein: recombinant; tags: N-terminal GST; dsDNA, one strand shown
# T3 sequence: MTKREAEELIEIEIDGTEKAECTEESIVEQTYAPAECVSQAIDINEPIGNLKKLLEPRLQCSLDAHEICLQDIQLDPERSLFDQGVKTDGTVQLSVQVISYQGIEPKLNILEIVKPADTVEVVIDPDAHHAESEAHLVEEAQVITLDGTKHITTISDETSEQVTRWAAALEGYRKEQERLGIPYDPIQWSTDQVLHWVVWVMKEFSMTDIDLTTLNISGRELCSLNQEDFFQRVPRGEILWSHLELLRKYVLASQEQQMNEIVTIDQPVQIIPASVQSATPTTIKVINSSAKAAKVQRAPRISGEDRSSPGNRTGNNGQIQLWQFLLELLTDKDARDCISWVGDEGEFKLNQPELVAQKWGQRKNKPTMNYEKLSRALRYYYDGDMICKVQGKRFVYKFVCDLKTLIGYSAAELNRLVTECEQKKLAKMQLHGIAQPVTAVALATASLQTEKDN
# Procedure, shortened: as §1
# ERG = biological target: T4, ERG (Homo sapiens, UniProt P11308 1-479); settings: protein: recombinant; tags: N-terminal GST; dsDNA, one strand shown
# T4 sequence: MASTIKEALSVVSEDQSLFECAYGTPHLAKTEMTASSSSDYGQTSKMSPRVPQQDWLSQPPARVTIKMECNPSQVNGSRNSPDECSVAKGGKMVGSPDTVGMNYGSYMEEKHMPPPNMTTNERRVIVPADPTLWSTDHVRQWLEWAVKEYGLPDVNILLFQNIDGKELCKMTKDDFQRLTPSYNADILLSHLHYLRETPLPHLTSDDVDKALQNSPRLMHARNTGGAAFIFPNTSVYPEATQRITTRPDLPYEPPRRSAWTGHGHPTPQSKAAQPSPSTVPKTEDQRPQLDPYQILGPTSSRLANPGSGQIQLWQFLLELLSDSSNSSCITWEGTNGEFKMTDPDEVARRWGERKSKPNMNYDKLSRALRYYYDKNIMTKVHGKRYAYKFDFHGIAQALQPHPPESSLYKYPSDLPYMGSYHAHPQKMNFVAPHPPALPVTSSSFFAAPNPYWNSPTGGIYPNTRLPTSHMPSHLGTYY
# Procedure, shortened: as §1
# ELF1 = ELF1 (Homo sapiens, UniProt P32519 1-619); settings: protein: recombinant; tags: N-terminal GST; dsDNA, one strand shown
# Procedure, shortened: as §1
# EHF = biological target: T5, EHF (Homo sapiens, UniProt Q9NZC4 1-300); settings: protein: recombinant; tags: N-terminal GST; dsDNA, one strand shown
# T5 sequence: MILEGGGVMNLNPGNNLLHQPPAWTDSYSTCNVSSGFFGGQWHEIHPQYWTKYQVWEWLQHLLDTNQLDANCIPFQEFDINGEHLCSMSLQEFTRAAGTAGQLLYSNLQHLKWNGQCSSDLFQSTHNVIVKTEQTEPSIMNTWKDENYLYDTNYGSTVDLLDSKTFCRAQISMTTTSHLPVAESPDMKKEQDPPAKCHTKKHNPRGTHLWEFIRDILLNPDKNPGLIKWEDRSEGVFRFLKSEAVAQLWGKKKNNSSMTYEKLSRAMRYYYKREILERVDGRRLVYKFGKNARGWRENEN
# Procedure, shortened: as §1
# SPI1 = SPI1 (Homo sapiens, UniProt P17947 1-270); settings: protein: recombinant; tags: N-terminal GST; dsDNA, one strand shown
# Procedure, shortened: as §1
# SPIB = SPIB (Homo sapiens, UniProt Q01892 1-262); settings: protein: recombinant; tags: N-terminal GST; dsDNA, one strand shown
# Procedure, shortened: as §1
# ELK3 = biological target: T6, ELK3 (Homo sapiens, UniProt P41970 1-407); settings: protein: recombinant; tags: N-terminal GST; dsDNA, one strand shown
# T6 sequence: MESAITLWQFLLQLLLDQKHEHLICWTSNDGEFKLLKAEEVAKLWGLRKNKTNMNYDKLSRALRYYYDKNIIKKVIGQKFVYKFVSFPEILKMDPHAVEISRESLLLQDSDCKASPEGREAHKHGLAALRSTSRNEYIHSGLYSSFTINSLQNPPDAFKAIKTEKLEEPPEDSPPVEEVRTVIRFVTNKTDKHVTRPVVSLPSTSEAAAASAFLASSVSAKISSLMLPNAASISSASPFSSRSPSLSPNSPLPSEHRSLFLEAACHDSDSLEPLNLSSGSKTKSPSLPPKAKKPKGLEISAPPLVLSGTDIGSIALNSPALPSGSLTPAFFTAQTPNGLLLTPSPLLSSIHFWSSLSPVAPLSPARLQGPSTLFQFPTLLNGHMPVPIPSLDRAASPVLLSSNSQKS
# Procedure, shortened: as §1
# FEV = biological target: T7, FEV (Homo sapiens, UniProt Q99581 1-238); settings: protein: recombinant; tags: N-terminal GST; dsDNA, one strand shown
# T7 sequence: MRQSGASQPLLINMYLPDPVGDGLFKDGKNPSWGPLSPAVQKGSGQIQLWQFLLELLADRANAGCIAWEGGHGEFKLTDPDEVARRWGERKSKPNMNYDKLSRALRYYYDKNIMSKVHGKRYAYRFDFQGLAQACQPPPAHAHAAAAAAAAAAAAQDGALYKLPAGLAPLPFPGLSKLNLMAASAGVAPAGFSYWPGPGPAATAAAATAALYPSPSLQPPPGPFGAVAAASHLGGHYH
# Procedure, shortened: as §1
# ETV5 = ETV5 (Homo sapiens, UniProt P41161 1-510); settings: protein: recombinant; tags: N-terminal GST; dsDNA, one strand shown
# Procedure, shortened: as §1
# HSF1 = HSF1 (Homo sapiens, UniProt Q00613 1-529); settings: protein: recombinant; tags: N-terminal GST; chain copies: 3; dsDNA, one strand shown
# Procedure, shortened: as §1
# SPIC = biological target: T8, SPIC (Homo sapiens, UniProt Q8N5J4 1-248); settings: protein: recombinant; tags: N-terminal GST; dsDNA, one strand shown
# T8 sequence: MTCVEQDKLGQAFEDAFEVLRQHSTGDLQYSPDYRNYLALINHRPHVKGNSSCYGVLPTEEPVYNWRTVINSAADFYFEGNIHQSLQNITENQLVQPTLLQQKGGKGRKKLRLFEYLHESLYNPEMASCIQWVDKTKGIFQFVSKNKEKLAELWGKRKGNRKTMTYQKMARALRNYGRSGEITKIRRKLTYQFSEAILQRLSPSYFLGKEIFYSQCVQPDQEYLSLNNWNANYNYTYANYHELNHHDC
# Procedure, shortened: as §1
# ELF4 = ELF4 (Homo sapiens, UniProt Q99607 1-663); settings: protein: recombinant; tags: N-terminal GST; dsDNA, one strand shown
# Procedure, shortened: as §1
# ELK4 = biological target: T9, ELK4 (Homo sapiens, UniProt P28324-2 1-405); settings: protein: recombinant; tags: N-terminal GST; dsDNA, one strand shown
# T9 sequence: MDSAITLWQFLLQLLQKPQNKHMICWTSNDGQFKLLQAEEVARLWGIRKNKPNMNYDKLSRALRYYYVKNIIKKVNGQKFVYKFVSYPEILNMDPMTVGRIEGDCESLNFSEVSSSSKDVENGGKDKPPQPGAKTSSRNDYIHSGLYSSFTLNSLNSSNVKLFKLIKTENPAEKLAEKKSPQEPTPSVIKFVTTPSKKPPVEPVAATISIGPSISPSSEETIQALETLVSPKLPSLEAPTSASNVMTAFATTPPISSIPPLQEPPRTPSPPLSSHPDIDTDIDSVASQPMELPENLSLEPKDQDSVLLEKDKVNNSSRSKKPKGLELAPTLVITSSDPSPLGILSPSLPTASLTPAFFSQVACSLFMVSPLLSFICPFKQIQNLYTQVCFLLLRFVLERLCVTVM
# Procedure, shortened: as §1
# ETV2 = biological target: T10, ETV2 (Homo sapiens, UniProt O00321 1-342); settings: protein: recombinant; tags: N-terminal GST; dsDNA, one strand shown
# T10 sequence: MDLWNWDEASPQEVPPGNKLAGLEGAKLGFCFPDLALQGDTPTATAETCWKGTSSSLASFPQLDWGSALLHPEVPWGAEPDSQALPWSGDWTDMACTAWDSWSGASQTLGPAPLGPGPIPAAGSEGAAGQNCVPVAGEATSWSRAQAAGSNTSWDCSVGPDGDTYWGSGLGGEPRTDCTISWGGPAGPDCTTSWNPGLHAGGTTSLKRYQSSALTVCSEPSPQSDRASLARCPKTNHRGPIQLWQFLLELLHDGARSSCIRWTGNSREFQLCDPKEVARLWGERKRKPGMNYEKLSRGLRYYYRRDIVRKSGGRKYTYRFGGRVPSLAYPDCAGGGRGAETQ
# Procedure, shortened: as §1
# ELF3 = biological target: T11, ELF3 (Homo sapiens, UniProt P78545 1-371); settings: protein: recombinant; tags: N-terminal GST; dsDNA, one strand shown
# T11 sequence: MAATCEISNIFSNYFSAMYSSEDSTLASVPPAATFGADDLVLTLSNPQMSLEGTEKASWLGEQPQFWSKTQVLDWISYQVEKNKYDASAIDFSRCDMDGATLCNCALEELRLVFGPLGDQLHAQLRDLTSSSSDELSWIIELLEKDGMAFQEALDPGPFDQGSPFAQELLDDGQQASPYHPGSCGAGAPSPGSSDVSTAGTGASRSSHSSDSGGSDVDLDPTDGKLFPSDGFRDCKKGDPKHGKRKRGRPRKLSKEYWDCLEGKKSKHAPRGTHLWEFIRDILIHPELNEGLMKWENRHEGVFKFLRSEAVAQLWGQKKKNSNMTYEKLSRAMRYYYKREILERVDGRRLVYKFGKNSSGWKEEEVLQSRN
# Procedure, shortened: as §1
# CRX = CRX (Homo sapiens, UniProt O43186 1-299); settings: protein: recombinant; tags: N-terminal GST; dsDNA, one strand shown
# Procedure, shortened: as §1
# ETV1 = ETV1 (Homo sapiens, UniProt P50549 1-477); settings: protein: recombinant; tags: N-terminal GST; dsDNA, one strand shown
# Procedure, shortened: as §1
# Chain of CRX (O43186 whole entry): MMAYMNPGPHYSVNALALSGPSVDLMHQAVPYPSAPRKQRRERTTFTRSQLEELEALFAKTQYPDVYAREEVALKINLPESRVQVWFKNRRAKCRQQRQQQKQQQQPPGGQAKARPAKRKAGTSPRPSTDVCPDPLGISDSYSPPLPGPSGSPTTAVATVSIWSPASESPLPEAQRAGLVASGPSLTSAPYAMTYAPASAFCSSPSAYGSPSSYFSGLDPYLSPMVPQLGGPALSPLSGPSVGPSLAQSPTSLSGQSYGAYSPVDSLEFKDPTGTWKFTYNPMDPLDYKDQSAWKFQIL
# Chain of SPIB (Q01892 whole entry): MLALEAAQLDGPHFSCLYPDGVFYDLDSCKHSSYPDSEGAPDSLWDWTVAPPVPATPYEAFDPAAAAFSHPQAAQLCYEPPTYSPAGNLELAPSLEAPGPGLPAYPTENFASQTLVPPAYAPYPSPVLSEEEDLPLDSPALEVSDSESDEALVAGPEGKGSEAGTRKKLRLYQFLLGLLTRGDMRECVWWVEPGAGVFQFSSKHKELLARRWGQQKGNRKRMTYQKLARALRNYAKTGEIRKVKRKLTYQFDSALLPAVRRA
# Chain of ETV5 (P41161 whole entry): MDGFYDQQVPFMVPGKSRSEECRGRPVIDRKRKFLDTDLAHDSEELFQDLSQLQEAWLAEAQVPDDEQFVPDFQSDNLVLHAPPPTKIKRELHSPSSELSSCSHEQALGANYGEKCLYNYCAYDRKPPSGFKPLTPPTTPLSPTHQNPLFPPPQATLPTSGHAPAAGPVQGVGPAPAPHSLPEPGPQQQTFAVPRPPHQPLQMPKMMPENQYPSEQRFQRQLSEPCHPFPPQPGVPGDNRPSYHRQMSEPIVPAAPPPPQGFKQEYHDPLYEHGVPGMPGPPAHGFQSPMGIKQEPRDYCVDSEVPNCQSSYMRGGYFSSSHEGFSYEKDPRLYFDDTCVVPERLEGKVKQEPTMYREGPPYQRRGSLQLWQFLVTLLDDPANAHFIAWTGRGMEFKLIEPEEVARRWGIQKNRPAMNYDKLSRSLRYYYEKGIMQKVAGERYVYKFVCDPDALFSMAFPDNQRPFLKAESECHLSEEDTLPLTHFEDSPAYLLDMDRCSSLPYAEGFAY
# Chain of ELF1 (P32519 whole entry): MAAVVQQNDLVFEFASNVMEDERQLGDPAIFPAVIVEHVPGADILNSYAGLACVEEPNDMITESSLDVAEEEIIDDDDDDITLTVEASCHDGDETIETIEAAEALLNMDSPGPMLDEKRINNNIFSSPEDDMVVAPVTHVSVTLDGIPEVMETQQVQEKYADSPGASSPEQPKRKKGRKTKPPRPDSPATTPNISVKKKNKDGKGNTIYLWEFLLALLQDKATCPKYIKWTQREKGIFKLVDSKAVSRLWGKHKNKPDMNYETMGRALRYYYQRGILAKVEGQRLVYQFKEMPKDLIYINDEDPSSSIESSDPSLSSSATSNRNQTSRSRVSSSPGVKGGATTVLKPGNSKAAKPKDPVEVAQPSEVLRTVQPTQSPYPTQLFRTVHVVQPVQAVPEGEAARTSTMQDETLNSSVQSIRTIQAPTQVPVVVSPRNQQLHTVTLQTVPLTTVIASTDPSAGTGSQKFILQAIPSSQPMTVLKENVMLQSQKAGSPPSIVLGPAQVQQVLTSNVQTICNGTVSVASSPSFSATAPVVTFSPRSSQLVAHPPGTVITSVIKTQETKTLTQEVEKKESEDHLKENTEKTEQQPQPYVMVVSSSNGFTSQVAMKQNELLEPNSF
# Chain of HSF1 (Q00613 whole entry): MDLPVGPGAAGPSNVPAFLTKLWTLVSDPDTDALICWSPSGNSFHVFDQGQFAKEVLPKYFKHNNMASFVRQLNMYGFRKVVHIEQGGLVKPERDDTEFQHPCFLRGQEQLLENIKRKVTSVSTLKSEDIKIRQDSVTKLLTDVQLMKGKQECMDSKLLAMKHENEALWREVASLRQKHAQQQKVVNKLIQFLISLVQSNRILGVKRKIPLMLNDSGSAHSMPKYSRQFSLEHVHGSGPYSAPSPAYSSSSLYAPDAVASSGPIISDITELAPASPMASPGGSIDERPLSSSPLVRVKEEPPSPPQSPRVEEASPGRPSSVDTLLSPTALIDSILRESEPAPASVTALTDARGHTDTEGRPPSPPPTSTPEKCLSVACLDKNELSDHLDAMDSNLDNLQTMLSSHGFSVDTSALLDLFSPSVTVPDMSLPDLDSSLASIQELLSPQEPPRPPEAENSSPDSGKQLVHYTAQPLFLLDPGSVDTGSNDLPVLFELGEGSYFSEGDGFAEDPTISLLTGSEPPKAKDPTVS
# Chain of ETV1 (P50549 whole entry): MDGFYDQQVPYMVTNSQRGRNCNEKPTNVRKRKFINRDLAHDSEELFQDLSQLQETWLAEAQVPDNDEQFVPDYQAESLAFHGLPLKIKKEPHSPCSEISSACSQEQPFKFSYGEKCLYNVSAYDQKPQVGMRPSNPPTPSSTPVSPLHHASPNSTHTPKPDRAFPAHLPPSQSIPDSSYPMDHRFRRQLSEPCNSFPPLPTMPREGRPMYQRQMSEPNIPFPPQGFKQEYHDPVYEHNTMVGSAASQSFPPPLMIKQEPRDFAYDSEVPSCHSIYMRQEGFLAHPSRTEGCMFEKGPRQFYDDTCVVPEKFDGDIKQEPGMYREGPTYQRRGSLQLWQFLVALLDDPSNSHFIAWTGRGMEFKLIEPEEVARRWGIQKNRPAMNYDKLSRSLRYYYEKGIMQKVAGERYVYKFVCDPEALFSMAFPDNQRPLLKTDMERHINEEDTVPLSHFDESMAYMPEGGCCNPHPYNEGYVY
# Chain of ELF4 (Q99607 whole entry): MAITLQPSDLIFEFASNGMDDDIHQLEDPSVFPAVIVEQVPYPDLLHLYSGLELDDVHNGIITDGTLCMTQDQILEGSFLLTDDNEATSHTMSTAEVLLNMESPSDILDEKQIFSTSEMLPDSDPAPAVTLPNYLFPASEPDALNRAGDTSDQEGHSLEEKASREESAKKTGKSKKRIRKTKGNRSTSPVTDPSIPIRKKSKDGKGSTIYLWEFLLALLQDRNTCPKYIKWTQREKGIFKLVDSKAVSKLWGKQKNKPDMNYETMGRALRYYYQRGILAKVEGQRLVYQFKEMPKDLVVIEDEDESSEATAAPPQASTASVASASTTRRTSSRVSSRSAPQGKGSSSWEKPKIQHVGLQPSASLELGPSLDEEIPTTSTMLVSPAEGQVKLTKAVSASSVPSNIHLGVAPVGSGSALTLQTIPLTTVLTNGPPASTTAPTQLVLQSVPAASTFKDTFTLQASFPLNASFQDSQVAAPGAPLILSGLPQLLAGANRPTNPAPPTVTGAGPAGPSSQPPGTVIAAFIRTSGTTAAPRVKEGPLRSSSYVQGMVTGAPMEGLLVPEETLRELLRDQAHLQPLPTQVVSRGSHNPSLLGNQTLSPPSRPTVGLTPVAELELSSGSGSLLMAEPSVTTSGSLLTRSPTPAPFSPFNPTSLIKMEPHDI
sequence,measurement,setting,value
TATGCG,binding signal,FLI1,"1.5 fold enrichment (6-mer frequency, TF over GST control)"
same,binding signal,ELK1,"1.42 fold enrichment (6-mer frequency, TF over GST control)"
same,binding signal,GABPA,"1.35 fold enrichment (6-mer frequency, TF over GST control)"
same,binding signal,ERG,"1.31 fold enrichment (6-mer frequency, TF over GST control)"
same,binding signal,ELF1,"1.31 fold enrichment (6-mer frequency, TF over GST control)"
same,binding signal,EHF,"1.37 fold enrichment (6-mer frequency, TF over GST control)"
same,binding signal,SPI1,"1.32 fold enrichment (6-mer frequency, TF over GST control)"
same,binding signal,SPIB,"1.29 fold enrichment (6-mer frequency, TF over GST control)"
same,binding signal,ELK3,"1.39 fold enrichment (6-mer frequency, TF over GST control)"
same,binding signal,FEV,"1.26 fold enrichment (6-mer frequency, TF over GST control)"
same,binding signal,ETV5,"1.29 fold enrichment (6-mer frequency, TF over GST control)"
same,binding signal,HSF1,"1.23 fold enrichment (6-mer frequency, TF over GST control)"
same,binding signal,SPIC,"1.63 fold enrichment (6-mer frequency, TF over GST control)"
same,binding signal,ELF4,"1.35 fold enrichment (6-mer frequency, TF over GST control)"
same,binding signal,ELK4,"1.44 fold enrichment (6-mer frequency, TF over GST control)"
same,binding signal,ETV2,"1.45 fold enrichment (6-mer frequency, TF over GST control)"
same,binding signal,ELF3,"1.19 fold enrichment (6-mer frequency, TF over GST control)"
same,binding signal,CRX,"1.4 fold enrichment (6-mer frequency, TF over GST control)"
same,binding signal,ETV1,"1.35 fold enrichment (6-mer frequency, TF over GST control)"
